Experimental findings from the supplement of paper PMC10105736 are described below.

Holding throughout (test): MAPPIT interaction score (arbitrary units); higher = stronger binary interaction signal, active = hit call of the paper
For one assay, the target named is Cnb. To be noted: pair source set: Lit-BM-16.
A further assay addresses CycG. To be noted: MAPPIT configuration: N-N; pair source set: Finley_Y2H.
The next assay deals with c-cup. To be noted: MAPPIT configuration: N-N; pair source set: Finley_Y2H.
The target of a further assay is ix. To be noted: MAPPIT configuration: N-N; pair source set: Finley_Y2H.
For another assay, the target named is Cpr47Eg. The conditions noted are these: MAPPIT configuration: N-N; pair source set: Lit-BM-16.
For the next assay, the target named is RpS13. To be noted: pair source set: Lit-BM-16.
In another assay the target is Sas-6. The conditions noted are these: pair source set: Lit-BM-16.
For another assay, the target named is cnn. To be noted: pair source set: Lit-BM-16.
A further assay addresses Cpr62Ba. To be noted: pair source set: RRS.
The target of another assay is DIP1. The conditions noted are these: MAPPIT configuration: N-N; pair source set: screen_2.
The next assay has as its target kermit. To be noted: MAPPIT configuration: N-N; pair source set: Curagen_high_conf.
The target in a further assay is shv. To be noted: MAPPIT configuration: N-N; pair source set: Curagen_high_conf.
Another assay deals with Dfd. The conditions noted are these: MAPPIT configuration: N-N; pair source set: Finley_Y2H.
Another assay concerns the target Cp190. The conditions noted are these: MAPPIT configuration: N-N; pair source set: Lit-BM-16.
In a further assay the target is mod(mdg4). To be noted: pair source set: Lit-BM-16.
For the next assay, the target named is Cpr56F. The conditions noted are these: MAPPIT configuration: N-N; pair source set: Finley_Y2H.
Another assay has as its target Cyp1. The conditions noted are these: pair source set: Lit-BM-16.
Another assay addresses Deaf1. To be noted: MAPPIT configuration: N-N; pair source set: screen_1.
In another assay the target is Coprox. To be noted: MAPPIT configuration: N-N; pair source set: RRS.
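Note: HEK293T cells with Epo stimulation, STAT-responsive firefly luciferase reporter, fold induction versus unstimulated cells divided by the larger fold induction of two negative controls lacking either bait or prey.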

B1: Cpr47Eg (protein)
chain: MKFFIAFACLLAVALANEDANVLRAEQQVNVDGFAYAVELDNSVNVQQKGDLNGEEWVVKGSQSWTSPENVPVSIQYIADANGYQVVSANPPLPTPPPIPEAIQRSLEYIAAHPPSQ
As for B1, the results for the MAPPIT interaction score with Cnb (MAPPIT configuration: N-C) and in the assay with Cnb (MAPPIT configuration: N-N) were 1.11 (inactive) and -0.0471 (inactive), respectively.

B2: mldr (protein)
chain: MYNLRLLRNLLPIAGHAHPRWLASQHKRRPQPGSLPADRLDQLRSDLFERRHELSGAEWTEVRRSLVDGYKHINGHNVDAVILGVCSAPNQLSLAKSYVEFLRSRGSKPNAATLGRLLRVYNAAYHERPLSEAEQSEILQICRSLQAEHETLDASSCENVIHGLVATSGDDWQRGLPLLEMMKVTSTPSVAAYSALAEKAFSVATPEQELAWRLLEEMATARKPPKCEVYLALLNRLANETAQLPAQLSLLLQFLERHEILVSQRVAIRLQELSSQVPQLLHTRTTHLGGLGKCQSCQQHLQPVAISDEEFRQLSECFLERVLIRRDVFQRSTPEEVARFKKFVEKTAPYDCVIDGLNVAYSTGTKKTPQQLAKLVATVVRHFREQDKRVLVLGREHMRNWSKQAMHYVHCNASLFLTSNLSHDDPFLLYATLRSGQETDFFSRDLMRSHAFHLGTELKPIFRRWQQEHQFSLVTQTQTGQIIVKEPVRHRLCAHQVADTWHVPYCAQYTPHPTDSFEVPANWLCIQMKEQTIPATKTKTKTTR
Consider B2, for which the MAPPIT interaction score in the assay with CycG is -0.0303 (inactive); with c-cup it was -0.00733 (inactive); with ix, 0.483 (inactive).

B3: Cnb (protein)
chain: MGNETSLPMDMCSNFDADEIRRLGKRFRKLDLDNSGALSIDEFMSLPELQQNPLVQRVIDIFDADGNGEVDFKEFIQGVSQFSVRGDKLSKLRFAFRIYDMDNDGYISNGELFQVLKMMVGNNLKDTQLQQIVDKTICFADKDEDGKISFDEFCSVVGNTDIHKKMVVDV
For B3, the MAPPIT interaction score with Cpr47Eg was 0.368 (inactive); with RpS13 (MAPPIT configuration: N-C), 0.361 (inactive); in the assay with RpS13 (MAPPIT configuration: N-N) it was -0.0673 (inactive); in the assay with Sas-6 (MAPPIT configuration: N-C), 0.335 (inactive); with Sas-6 (MAPPIT configuration: N-N), -0.212 (inactive); with cnn (MAPPIT configuration: N-C), -0.173 (inactive). Further, the MAPPIT interaction score in the assay with cnn (MAPPIT configuration: N-N) was 0.273 (inactive).

B4: Rad60 (protein)
chain: MSDDDCDIFSAARKRIPEIALPKNPYNLGNDSFSKEVDYDFIEDLPKKSTKTGKRKNPAATRKNPPKSQDDASPPKQAEHKAVEPEEDMRTERSLSPVSLLILEMEKKNGQQSDVEKHAKENDVGPVARRTRSSLNRSEMAPPPVSPTVEVPTQTKPKKRGQKKRTSLTTTTSNSASMEVSLPSIVGQNNEHISRRWTLAEVAARSKVVDSIDLVSAVAPRVEGFVNLDSEDEGEKEAPPVVEEENIFDNDNPTIEVALSWLGEIQIYKLRQHQKFKHLFKELASRNGIDENDITVDMYYNFVGPEDTPHSIGLKSFHTLTGHPTKSHNNNNVAAKIDYNPEALCRKPKKFQVKVQADKWKHPLVIPMKKTDNFKIIFIKCAEELNCDPRTIKLFFDGDLLDPNDTPNNQDMEGNEVIDLKIKA
As to B4, the results for the MAPPIT interaction score with Cpr62Ba (MAPPIT configuration: N-C) and with Cpr62Ba (MAPPIT configuration: N-N) were -0.181 (inactive) and 1.45 (inactive), respectively.

B5: Mob4 (protein)
chain: MKMADGSTILRRNRPGTKSKDFCRWPDEPLEEMDSTLAVQQYIQQLIKRDPSNVELILTMPEAQDEGVWKYEHLRQFCMELNGLAVRLQKECSPSTCTQMTATDQWIFLCAAHKTPKECPAIDYTRHTLDGAACLLNSNKYFPSRVSIKESSVTKLGSVCRRVYRIFSHAYFHHRRIFDEFEAETYLCHRFTHFVTKYNLMSKENLIVPINVGENAAPGESEA
In the case of B5, the MAPPIT interaction score in the assay with DIP1 is 0.606 (inactive); with kermit, 0.744 (inactive); in the assay with shv, 0.755 (inactive).

B6: eIF3i (protein)
chain: MRPLMLQGHERSITQIKYNREGDLLFSCSKDQKPNVWYSLNGERLGTYDGHQGAVWCLDVDWESRKLITGAGDMTAKIWDVEYGTVIASIPTKSSVRTSNFSFSGNQAAYSTDKAMGQSCELFLIDVRNADSSLSEQEPTLRIPMTESKITSMLWGPLDETIITGHDNGNIAIWDIRKGQKVVDSGTDHSAGINDMQLSKDGTMFVTASKDTTAKLFDSESLMCLKTYKTERPVNSAAISPIMDHVVLGGGQDAMEVTTTSTKAGKFDSRFFHLIYEEEFARLKGHFGPINSLAFHPDGKSYASGGEDGFVRVQTFDSTYFENIFE
As for B6, in the assay with Dfd, the MAPPIT interaction score was 0.00823 (inactive).

B7: su(Hw) (protein)
chain: MSASKEGKEKKGKLLGVENISPPKDKRPATRMKLLNDVGAGEDSEASTTTTTSRTPSNKQEKRGSVAGSRIKILNEEILGTPKTEKRGATKSTAPAASTVKILNEKKTPSATVTAVETTKIKTSPSKRKKMEHYVLQAVKSENTKADTTVTVVTEEDDTIDFILADDEEVVPGRIENNNGQEIVVTEDDEDLGEDGDEDGEDSSGKGNSSQTKIKEIVEHVCGKCYKTFRRVQSLKKHLEFCRYDSGYHLRKADMLKNLEKIEKDAVVMEKKDICFCCSESYDTFHLGHINCPDCPKSFKTQTSYERHIFITHSEFSDFPCSICNANLRSEALLALHEEQHKSRGKPYACKICGKDFTRSYHLKRHQKYSSCSSNETDTMSCKVCDRVFYRLDNLRSHLKQHLGTQVVKKPEYMCHTCKNCFYSLSTLNIHIRTHTGEKPFDCDLCDKKFSALVALKKHRRYHTGEKPYSCTVCNQAFAVKEVLNRHMKRHTGERPHKCDECGKSFIQATQLRTHSKTHIRPFPCEQCDEKFKTEKQLERHVKTHSRTKRPVFSCAECKRNFRTPALLKEHMDEGKHSPKQQRSSMRSAVKIMERTDCAICDKNFDSSDTLRRHIRTVHECDPDDIFGVEPHPSKRAKKDIESEEVVPVALNTSAGSLISSQTDGNGVVVREFLVDEGDGAAQTITLENETYTILPLDGAIEGEQLTDEAGVKPEAKKEEAQVSPVVKKEQRKSLAASLAAAIADNLEESCSEDDFSGEILTEEDIKLKENVGKLIDMLVDPPILKKYGWPNAPEETVLCKVIENCGHDLTKGGENYAELDYGSRMREYCKLLFTVVIHNDSIKSLLNNFPIDDVIEYVLGDEDQDEGGLDKDNESHSGDEEAVSVTGETKTNEIREKPEKKEVSAKSEKKEIVGKAVDKDNSEEVVRENKKKPVGEQEKA
As for B7, the MAPPIT interaction score was 0.105 (inactive) in the assay with Cp190, 2.52 (inactive) with mod(mdg4) (MAPPIT configuration: N-C) and 0.317 (inactive) with mod(mdg4) (MAPPIT configuration: N-N).

B8: Uro (protein)
chain: MFATPLRQPAAANHQTPKNSAGMDEHGKPYQYEITDHGYGKDAVKVLHVSRNGPVHAIQEFEVGTHLKLYSKKDYYQGNNSDIVATDSQKNTVYLLAKKHGIESPEKFALLLARHFINKYSHVEEAHVHVEAYPWQRVCQEETRTNVNGKCENGVQGNCDFSSIDNRSLHNHAFIFTPTALHYCDVVIRRTDPKQTVITGIKGLRVLKTTQSSFVNFVNDEFRSLPDQYDRIFSTVVDCSWEYSDTENLDFLRAWQTVKNIIIRNFAGDPQVGVSSPSVQHTLYLSERQVLDVLPQVSVISMTMPNKHYFNFDTKPFQKIAPGDNNEVFIPVDKPHGTIYAQLARKNINSHL
Consider B8, for which the MAPPIT interaction score with Cpr56F was -0.112 (inactive).

B9: Eno (protein)
chain: MSWTASVFLRTSTTSMKFLRLRWPLPRIPQNKSANVAPRFRSKSAVSQLSSGFKFVQIRKSTCDSNEMTIKAIKARQIYDSRGNPTVEVDLTTELGLFRAAVPSGASTGVHEALELRDNDKANYHGKSVLKAVGHVNDTLGPELIKANLDVVDQASIDNFMIKLDGTENKSKFGANAILGVSLAVAKAGAAKKGVPLYKHIADLAGNKEIILPVPAFNVINGGSHAGNKLAMQEFMILPTGATSFTEAMKMGSEVYHHLKNVIKAKFGLDATAVGDEGGFAPNIQSNKEALNLISDAIAKAGYTGKIEIGMDVAASEFYKDGQYDLDFKNEKSDKSQWLPADKLANLYQEFIKDFPIVSIEDPFDQDHWEAWSNLTGCTDIQIVGDDLTVTNPKRIATAVEKKACNCLLLKVNQIGTVTESIAAHLLAKKNGWGTMVSHRSGETEDSFIGDLVVGLSTGQIKTGAPCRSERLAKYNQILRIEEEIGAGVKFAGKSFRKPQ
For the molecule B9, the MAPPIT interaction score in the assay with Cyp1 (MAPPIT configuration: N-C) was 0.69 (inactive); with Cyp1 (MAPPIT configuration: N-N) it was -0.102 (inactive).

B10: Clamp (protein)
chain: MEDLTKNIIFTNAINGQPATIQYQTADGTILKQPKIEGQKTEQQPTFYYTTNGNGGTVNLAQLATTDDNKTCYIAQPVGGYNYALVNGMPLNQGAALGIATVDAQGRIQIVNQNKPIAANTISNISFKCDVCSDMFPHLALLNAHKRMHTDGEQQQQQQHNAQAGGDSIAVVSAQGLVQAQNIIGNGQMGQIQIVSSDTLEPVQQSVMQQQQHESKASKCINCGSSMLQQSKRKGPKQVRCESCMQAEQTAQQQQQLFVAQDGQMAHPVQIISTTPQAQAQLQQIVAAQTGGTTPKREASSGSGHHPVKKRNSQQMTKCQKCNGSGVVLVGQHSHASHSGVGGSVKQSVTVKTENPSKPFSCNICGGLFSRYSSLWSHKKLHSGEKNYKCSICGLAFAKAVYLKNHARIHTGEKPYKCQTCGMQFSQSPHLKNHERTHSGERPYVCGVCDKGFARHATLWNHRRIHTGEKPYKCEICGSAFSQAAHLKNHAKVHSGEKPYKCEICSAAFADRFALKRHRGIHQKYGQTAPRQTSSDGMIVHKQEIPDMEDEAQQEVIIGGL
As for B10, in the assay with Deaf1, the MAPPIT interaction score was 0.235 (inactive).

B11: Ilp6 (protein)
chain: MVLKVPTSKVLLVLATLFAVAAMISSWMPQVAASPLAPTEYEQRRMMCSTGLSDVIQKICVSGTVALGDVFPNSFGKRRKRDLQNVTDLCCKSGGCTYRELLQYCKG
Turning to B11, in the assay with Coprox, the MAPPIT interaction score is -0.378 (inactive).

B12: Aladin (protein)
chain: MAALSNLKQCPPFSTLPDLALRHNHIPELERYPQINLNSELLANPAGQRYYGGQSFVSVNEGVLKRIARSFFNGGFWKTLEEARSPETREQAPLIAQAGDLIAQFLGLATGLRILPHTQQLSAERIAQFVETRDWLNSDVRYLAWNQHFFCLAVAGVDDVVRIYTKSSSATTATVLKSPSQTQITCMAWRPLCASEIVIGCRQGLCFWEVDSTLHLGRTNAPSEIFKYPNNLPITSMQWNKDGTQLATASIGDRSIIIWQPDTGMMQPLKRLGPPGSLLKWSPDNDWLFAATVDRVFRVWNCHQQWTTERWVCGPGGYVQTACWSPCGRFLLFVSSAEPILYRLQFVQQSLLSSSADEKEILPIADLNACSIDANRTLVGGPAQQLAWDPHGNYLVVTFKATNCIAVFRTFIQKFDLQISAAYYLSGETAAEHPSFICFQPLYEDNDRSVLTIAWSSGRIQYYAFD
Regarding B12, the MAPPIT interaction score with CycG was -0.0444 (inactive).

B13: RpS13 (protein)
chain: MGRMHAPGKGISQSALPYRRTVPSWLKLNADDVKEQIKKLGKKGLTPSKIGIILRDSHGVAQVRFVNGNKILRIMKSVGLKPDIPEDLYHMIKKAVAIRKHLERNRKDKDGKFRLILVESRIHRLARYYKTKSVLPPNWKYESSTASALVA
In the case of B13, the MAPPIT interaction score in the assay with Cnb (MAPPIT configuration: N-N) was 0.219 (inactive).
